Experimental findings from PubChem BioAssay AID1508622 (National Center for Advancing Translational Sciences (NCATS), 2021) are described below.

Calls of active or inactive are those of the source. A call without a number means that no potency is given here. The call rests on the fitted dose curve; in most records, active means well fitted activation curve with a large enough effect; inconclusive means small, poorly fitted or top-dose-only effect; inactive means no such curve, though single readings can be large or run the other way.
Potency means the concentration at half of the fitted maximal effect.

A short description of the test: Confirmatory qHTS for Identification of Small Molecule Activators of Huntingtin-Antisense Promoter Activity. The note with it: HEK293 HTT-AS promoter firefly luciferase reporter, 24 h; series mostly up to 57.5 µM. Put shortly:
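Activity normalized between vehicle control (0%) and zero RLU (-100%) from firefly luminescence (Dual-Glo). Compounds, up to 57.5 uM final, incubated 24 h at 37C on HEK293 reporter cells plated 24 h earlier.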
Background: qHTS replaces the single test concentration by a dilution series.
`COc1ccc(N2CCN(Cc3nc4c(c(=O)n(C)c(=O)n4C)n3C(C)C)CC2)cc1`: the Potency result is “inactive”.

For `CC(=O)N1CCCc2cc(S(=O)(=O)N(C)CC(=O)Nc3cccc(Cl)c3C)ccc21`, the Potency entry is “inactive”. In the case of `O=C(C1CCC1)N1CCCc2cc(S(=O)(=O)N3CCN(c4ccccc4)CC3)ccc21`, the Potency result was “inactive”. Next, `Cc1ccc(CSC2=Nc3ccccc3C3=NC(CC(=O)NC4CCCCC4)C(=O)N23)cc1` (stereo not drawn): “inactive”. Next, `CCOC(=O)c1cc(-c2ccccc2)n(-c2cccc(C(=O)Nc3cccc(F)c3)c2)c1C`: “inactive”; `Cn1c(COc2ccccc2C(C)(C)C)nc2ccccc21`: “inactive”. Take `O=C(NCC1CCN(Cc2ccccc2F)CC1)Nc1ccc(F)c(Cl)c1`: the Potency entry is “inactive”. Regarding `CCN1C(=O)c2ccccc2Sc2ccc(NC(=O)c3cccc(C)c3)cc21`, the Potency entry was “inactive”.

In the case of `COCCN1C(=O)c2[nH]nc(-c3ccccc3O)c2C1c1ccc(OCc2ccccc2)c(OC)c1` (stereo not drawn), the Potency result is “inactive”. As for `COc1cc(NS(=O)(=O)c2ccc3c(c2)CCCN3C(C)=O)cc(OC)c1OC`, the entry is “inactive”; as for `COc1cccc(NS(=O)(=O)c2ccc3[nH]cc(C(=O)NCCc4ccc(C)cc4)c(=O)c3c2)c1`, “inactive”. Next, `Cc1ccc(CNC(=O)c2c(Nc3ccccc3C)sc(C(=O)c3ccc(F)cc3)c2N)cc1`: “inactive”; `Cc1cccc(NC(=O)c2ccc(F)c(S(=O)(=O)N(C)C3CCCCC3)c2)c1`: “inactive”. Next, `CCOc1ccc(-c2nc(CSCC(=O)NCCc3ccc(OCC)c(OCC)c3)c(C)o2)cc1`: “inactive”. With `COc1ccc(OC2CCN(S(=O)(=O)c3ccc(OC)cc3)CC2)cc1`, the Potency entry is “inactive”.

Consider `CN(C)c1ccc(Nc2nc(N)n(C(=O)c3c(F)cccc3F)n2)cc1`, for which the Potency is 30.1 µM (active). As for `CC1=C(C(=O)OCc2ccc(C)cc2)C(c2ccccc2Cl)CC(=O)N1` (stereo not drawn), the entry is “inactive”. As for `COc1ccc(-c2noc(N3CCC(C(=O)N4CCN(c5cccc(OC)c5)CC4)CC3)n2)cc1`, the entry is “inactive”; as for `COc1cccc(-c2cn3c(n2)sc2cc(C(=O)NCc4cccs4)ccc23)c1`, 8.49 µM (active); as for `COc1ccc(-c2nc(CNS(=O)(=O)c3ccc(F)cc3)cs2)cc1`, “inactive”. As for `CCc1ccc(NC(=O)CSc2nc(=O)n(Cc3cccnc3)c3c2CCC3)cc1`, the entry is “inactive”. Regarding `CCn1c(=O)sc2cc(NS(=O)(=O)c3ccc(F)c(C)c3)ccc21`, the Potency result was “inactive”. Next, `CCCc1cc(N2CCN(c3ccccc3F)CC2)n2cnnc2n1`: “inactive”.
